USP1-UAF1 inh: blocks the human USP1/UAF1 deubiquitinase complex. recombinant USP1/UAF1, Ub-Rhodamine cleavage fluorescence. Potency, µM (top dose mostly 57.1 µM), for inactives: top-dose activity change, negative = inhibition, hits mostly inhibitors. 0.23% of 390,000 active. AID 743255; active = well fitted inhibition curve with a large enough effect; inconclusive = small, poorly fitted or top-dose-only effect; inactive = no such curve, though single readings can be large or run the other way; also: potency is read from the fitted curve at half-maximal effect; nearly all actives have a fitted effect of over 60% in size
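In this screen, compounds sit with the deubiquitinase complex (1nM) for 15 min at room temperature before Ub-Rho is added at 150nM final. Fluorescence rise is then followed for 6 reads every 60 seconds.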
Coupling enz: coupling enzyme interference in Giardia aldolase counter-screen; coupling enzyme system counterscreen, AmpLite Red fluorescence; activity change, negative = inhibition, % at 58.2 µM, hits read low; 0.67% of 290,000 active; in the data active = activity change below about -30%
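First, compound is pin-transferred into glyceraldehyde-3-phosphate coupling-enzyme reagent at 57.5 uM final and held 10 min at RT. Next, substrate, coupling system and AmpLite Red are added. After 20 min RT, fluorescence (525/598 nm) is read.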
Giardia killer: Giardia lamblia killing. activity change, % at 7.66 µM, hits read low. Giardia lamblia trophozoite viability. 0.15% of 340,000 active; in the data active = activity change below about -80%; inconclusive = between about -30% and that limit;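 also: parasites exposed to compound for two days anaerobically before the ATP read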
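Anaerobic 48 hrs incubation at 37 deg C of 100 trophozoites/well with test compounds; ATPLite 1-Step luminescence, 15-30 min RT, reports cellular ATP as viability.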
KCNH2 3.1 inh: inhibitors of human KCNH2 3.1 potassium channel isoform; 0.95% of 340,000 active; activity change, % (tested at about 1.8 µM); U2OS KCNH2 3.1, thallium flux FluxOr; active compounds read low; AID 720553;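 active = maximum activity change below -70%; inconclusive = maximum activity change from -70% to -50%; inactive = maximum activity change above -50%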;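 also: thallium influx rate constant from kinetic fluorescence after stimulation buffer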
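Kinetic fluorescence (2 min after stimulation buffer) measures Tl+ influx through KCNH2 3.1 expressed by viral transduction in U2OS cells; the rate constant is normalized against DMSO controls serving as positive and negative references.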
hERG WT inh: KCNH2 (human, wildtype) channel inhibition. Q12809. U2OS, BacMam KCNH2, thallium flux FluxOr; active compounds read low. activity change, % at 1.84 µM. 0.37% of 340,000 active. AID 720551;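 active = maximum activity change below -70%; inconclusive = maximum activity change between -70% and -50%; inactive = maximum activity change above -50%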
Target sequence (Q12809 whole entry, looked up): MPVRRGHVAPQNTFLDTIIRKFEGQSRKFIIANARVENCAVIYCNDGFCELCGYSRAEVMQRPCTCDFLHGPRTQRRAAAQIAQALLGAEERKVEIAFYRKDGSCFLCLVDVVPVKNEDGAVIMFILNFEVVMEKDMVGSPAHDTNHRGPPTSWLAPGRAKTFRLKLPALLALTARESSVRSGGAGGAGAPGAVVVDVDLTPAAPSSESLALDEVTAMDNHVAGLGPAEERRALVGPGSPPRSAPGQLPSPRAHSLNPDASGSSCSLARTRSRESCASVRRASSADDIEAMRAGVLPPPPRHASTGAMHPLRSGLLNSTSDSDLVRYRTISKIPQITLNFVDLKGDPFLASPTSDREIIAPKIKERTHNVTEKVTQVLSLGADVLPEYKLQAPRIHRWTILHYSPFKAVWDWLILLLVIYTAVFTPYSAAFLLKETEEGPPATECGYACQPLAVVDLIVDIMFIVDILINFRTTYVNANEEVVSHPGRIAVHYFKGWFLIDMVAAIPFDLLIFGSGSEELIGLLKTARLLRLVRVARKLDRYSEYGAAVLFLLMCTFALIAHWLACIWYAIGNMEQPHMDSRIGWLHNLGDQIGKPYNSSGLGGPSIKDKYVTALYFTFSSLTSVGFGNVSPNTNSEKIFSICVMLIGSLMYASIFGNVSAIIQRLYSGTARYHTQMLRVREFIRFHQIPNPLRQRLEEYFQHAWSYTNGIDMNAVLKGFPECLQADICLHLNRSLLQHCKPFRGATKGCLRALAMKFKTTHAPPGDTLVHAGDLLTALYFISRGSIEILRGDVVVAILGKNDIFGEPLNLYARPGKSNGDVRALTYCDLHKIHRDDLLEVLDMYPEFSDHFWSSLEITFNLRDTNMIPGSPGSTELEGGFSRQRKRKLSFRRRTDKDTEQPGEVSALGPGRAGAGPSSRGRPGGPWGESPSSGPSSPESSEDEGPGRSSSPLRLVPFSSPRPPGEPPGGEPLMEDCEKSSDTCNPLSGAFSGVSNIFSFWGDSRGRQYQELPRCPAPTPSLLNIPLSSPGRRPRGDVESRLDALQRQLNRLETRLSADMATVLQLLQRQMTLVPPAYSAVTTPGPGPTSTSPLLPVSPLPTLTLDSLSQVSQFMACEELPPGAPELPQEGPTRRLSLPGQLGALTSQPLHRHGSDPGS
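U2OS cells transduced with wild-type KCNH2 virus are loaded with FluxOr dye for 45 min, and thallium flux is measured in kinetic reads before and after stimulation buffer. Rate constants are normalized to DMSO controls.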
The depositor's hits bear a star; ? = inconclusive; nt = no result given. In the library only some 1.7% were active in any assay of this set; here they are far more common. % is scaled to controls: 0 for no effect and ±100 for the full control effect.

SMILES	USP1-UAF1 inh	Coupling enz	Giardia killer	KCNH2 3.1 inh	hERG WT inh
CCC(=O)CCCCC[C@@H]1NC(=O)[C@H]2CCCCN2C(=O)[C@H]([C@@H](C)CC)NC(=O)[C@H](Cc2cn(OC)c3ccccc23)NC1=O	nt	0	nt	nt	nt
COC(=O)C1=C(c2ccc(F)cc2OCc2ccccc2)C[C@@H]2CC[C@H]1N2C(=O)NCCOc1ccc(OC)cc1	-31%	nt	3	-87*	2
c1ccc(N2CCCC3(CCNCC3)C2)nc1	nt	1	nt	nt	nt
CCOc1cc(OP(=S)(OC)OC)nc(CC)n1	nt	2	nt	nt	nt
CC(C)N1CCN(c2ccc(O)cc2)CC1	-25%	-51*	4	13	2
CCOP(=S)(OCC)Oc1ccc(Cl)cc1Cl	nt	3	nt	nt	nt
O=C(c1ccc2nc(-c3ccco3)c(-c3ccco3)nc2c1)N1CCC2(CC1)OCCO2	-25%	-45*	10	-1	1
Nc1ncnc2c1ncn2[C@@H]1O[C@H](COP(=O)(O)OP(=O)(O)OP(=O)(O)O)[C@H]2OC3(O[C@H]21)C([N+](=O)[O-])=CC(=[N+]([O-])[O-])C=C3[N+](=O)[O-] (some centres undefined)	nt	11	nt	nt	nt
CCOC(=O)c1cccc(C2=C(CNC(=O)c3ccc([N+](=O)[O-])cc3)[C@H]3CC[C@@H](C2)N3Cc2ccccc2)c1	2%	nt	nt	-113*	-76*
COc1ccccc1-n1c(O)c(/C=N/NC(=S)Nc2ccccc2)c(=O)[nH]c1=S	-2%	-10	-12	-93*	-3
CCN(CC)CC(=O)Nc1ccc(Cl)cc1C(=O)c1ccccc1	-8%	nt	-6	13	3
O=C(CN1CCN(CCO)CC1)Nc1ccc(Cl)cc1C(=O)c1ccccc1	-8%	5	5	-87*	-23
CC(=O)[O][Hg][c]1ccccc1	nt	-48*	nt	nt	nt
COc1ccccc1N1C(=O)NC(=O)/C(=C/c2ccc([N+](=O)[O-])s2)C1=O	32µM*	-13	-12	-21	-1
CCCC(Cn1cncn1)c1ccc(Cl)cc1Cl (centres undefined)	nt	-1	nt	nt	nt
C[C@H]1CN([C@@H](C)CO)C(=O)c2cccc(NC(=O)c3ccc(-c4nccs4)cc3)c2O[C@@H]1CN(C)C(=O)Nc1cccc2ccccc12	-24%	nt	24	4	-3
Nc1c(C(=O)NCc2ccco2)c2nc3ccccc3nc2n1Cc1ccc(F)cc1	-7%	-40*	-7	0	-7
CCCC(=O)O[C@@H]1[C@@H](C)[C@@]2(O)[C@@H](C=C(CO)C[C@@]3(O)C(=O)C(C)=C[C@@H]23)[C@@H]2C(C)(C)[C@]12OC(=O)CCC	nt	0	nt	nt	nt
C[S@@](=O)CCCCN=C=S	nt	-1	nt	nt	nt
CCCCOC(=O)N(C)SN(C)C(=O)Oc1cccc2c1OC(C)(C)C2	nt	0	nt	nt	nt
CN1C[C@@H](CO)C=C2c3cccc4[nH]cc(c34)CC21 (some centres undefined)	nt	-1	6	nt	nt
CC(C)OC(=O)C(O)(c1ccc(Cl)cc1)c1ccc(Cl)cc1	nt	0	nt	nt	nt
OC(c1ccc(Cl)cc1)(c1cncnc1)c1ccccc1Cl (centres undefined)	nt	-2	nt	nt	nt
c1cc[n+]2c(c1)-c1cccc[n+]1CC2	nt	-35*	nt	nt	nt
c1ccc2c(c1)[IH]c1ccccc1-2	-13%	nt	-98*	3	0
C=CCn1c(O)c(C(C)=NCCN2CCOCC2)c(=O)[nH]c1=O	-28%	2	-4	32	1
CNC(=S)S	nt	3	nt	nt	nt

Screening data: PubChem, National Center for Advancing Translational Sciences (NCATS)
